Source: PubChem (National Center for Advancing Translational Sciences (NCATS))
nsP2pro inh = Primary qHTS for inhibitors of NSP2Pro chikungunya virus (CHIKV); Polyprotein P1234 (Chikungunya virus (strain S27-African prototype)), Q8JUX6; FRET peptide cleavage, nsP2pro, fluorescence 1 h; 31,000 tested, 1.1% active; AID 1964107, 2024; Potency, µM (top dose mostly 24.9 µM), most hits filed as inhibitors; note: nearly all actives have a fitted effect of over 60% in size
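FRET cleavage of 2.5 uM peptide 2 by 150 nM CHIKV protease domain at pH 8.0 (Tris, Tween 20). Compounds at 7 concentrations (up to 25 uM) preincubated 15 min. Fluorescence read after 1 h at room temperature.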
nsP2 cell sec = Secondary cell base assay for inhibitors of NSP2Pro Chikungunya virus (CHIKV) | shares compounds with nsP2pro inh | cell-based CHIKV nsP2 protease reporter assay | Potency, µM (top dose mostly 51.1 µM), actives largely listed as inhibitors | 450 tested, 10% active; note: nearly all actives have a fitted effect of over 70% in size
NSP2 full ctr = Selectivity profile for inhibitors of NSP2Pro chikungunya virus (CHIKV): Full length NSP2 enzyme counterscreen (CHIKV-NSP2); Full-length CHIKV NSP2 protease enzymatic counterscreen; shares compounds with nsP2pro inh; Potency, µM (highest dose often 50.7 µM), most hits filed as inhibitors; AID 1964101, 2024; 410 tested, 39% active; note: nearly all actives have a fitted effect of over 65% in size
Furin counter = Selectivity profile for inhibitors of NSP2Pro chikungunya virus (CHIKV): Human furin counterscreen; Potency, µM (top dose mostly 50.6 µM), actives largely listed as inhibitors; 410 tested, 6% active; Recombinant human furin enzymatic counterscreen, fluorogenic substrate; AID 1964102, 2024; shares compounds with nsP2pro inh
NS23 peptide cs = Selectivity profile for inhibitors of NSP2Pro chikungunya virus (CHIKV): Endogenous NS2/3 peptide Counterscreen | Purified CHIKV nsP2 protease, endogenous NS2/3 peptide cleavage | 410 tested, 34% active | Potency, µM (top dose mostly 51 µM), usual class: inhibitors | AID 1964103, 2024 | shares compounds with nsP2pro inh; note: nearly all actives have a fitted effect of over 55% in size
Papain cs = Selectivity profile for inhibitors of NSP2Pro chikungunya virus (CHIKV): Papain Counterscreen; shares compounds with nsP2pro inh; purified papain protease activity, enzymatic inhibition; Potency, µM (highest dose often 51 µM), hits mostly inhibitors; 410 tested, 5% active; AID 1964104, 2024
Target sequence (P00784 whole entry, looked up): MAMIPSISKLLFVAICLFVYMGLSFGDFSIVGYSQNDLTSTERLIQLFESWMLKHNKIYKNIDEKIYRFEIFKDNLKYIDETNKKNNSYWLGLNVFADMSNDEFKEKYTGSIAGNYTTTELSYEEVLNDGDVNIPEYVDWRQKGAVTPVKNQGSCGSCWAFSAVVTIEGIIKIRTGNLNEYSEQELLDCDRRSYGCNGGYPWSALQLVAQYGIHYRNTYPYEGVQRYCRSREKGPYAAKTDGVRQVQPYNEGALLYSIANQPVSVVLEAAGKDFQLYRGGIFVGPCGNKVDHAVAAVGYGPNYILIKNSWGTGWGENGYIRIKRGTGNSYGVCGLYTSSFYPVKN
nsP2pro conf qHTS = Confirmatory qHTS for inhibitors of NSP2Pro chikungunya virus (CHIKV); 410 tested, 43% active; shares compounds with nsP2pro inh; AID 1964105, 2024; CHIKV nsP2 protease enzymatic activity, qHTS; Potency, µM (doses to about 25.5 µM), hits mostly inhibitors; note: nearly all actives have a fitted effect of over 75% in size
HCV NS3 4A cs = Selectivity profile for inhibitors of NSP2Pro chikungunya virus (CHIKV): NS34A-HCV Counterscreen | shares compounds with nsP2pro inh | 410 tested, 20% active | Potency, µM (titrated, usually from 50.9 µM), most hits filed as inhibitors | HCV NS3/4A protease biochemical counterscreen; note: nearly all actives have a fitted effect of over 55% in size
A number is an active result; i = inactive; ? = inconclusive; [ ] = another dose, or the depositor's remark. Only a selection was taken, and hits are over-represented in it overall. Calls come from the whole dose curve.

SMILES	nsP2pro inh	others
COc1cc(CCC(=O)N2C[C@@H](C(N)=O)[C@H](c3nc(C)no3)C2)on1	i
CCCSc1ccc2nc(NC(=O)OC)[nH]c2c1	i
CC1CCCCCCCc2cc(O)cc(O)c2C(=O)O1 (stereo not drawn)	i
CCCc1nn2c(=O)cc(COC(=O)c3ccccc3NC(=O)COc3ccccc3)nc2s1	i
COC(=O)c1sc(S(=O)(=O)N2CCN(c3ccc(OC)cc3)CC2)c(C(=O)OC)c1C	i
O=C(Nc1cncc(Cc2ccccc2)c1)c1ccc(-c2cccc([N+](=O)[O-])c2)o1	i
CC(=O)O[C@@H]1[C@@H](OC(=O)/C=C/c2ccccc2)[C@H](C)O[C@@H](O[C@H]2[C@@H]3C=CO[C@@H](O[C@@H]4O[C@H](CO)[C@@H](O)[C@H](O)[C@H]4O)[C@@H]3[C@@]3(CO)O[C@@H]23)[C@@H]1OC(C)=O	i
CC1=CCC(O)C2(C)CCC3C(C)C(=O)OC3C12 (stereo not drawn)	i
COCCCOc1ccnc(CS(=O)c2nc3ccccc3[nH]2)c1C (stereo not drawn)	i
Cc1ncc(CSSCc2cnc(C)c(O)c2CO)c(CO)c1O	i
N#Cc1ccc(-c2ccc(C3Nc4ccccc4C(=O)N3O)o2)cc1 (stereo not drawn)	10µM	nsP2 cell sec=23µM;NSP2 full ctr=i;Furin counter=i;NS23 peptide cs=i;Papain cs=i;nsP2pro conf qHTS=?;HCV NS3 4A cs=i
CCCCCC/C=C\CCCCCCCC(=O)O	i
COc1ccc(-c2cc(=S)ss2)cc1	11µM
CCCCNC(=O)CN1CCN(c2ccc(NC(=O)c3ccc(OC)cc3)cc2C(=O)O)CC1	4.47µM	nsP2 cell sec=?;NSP2 full ctr=4.11µM;Furin counter=?;NS23 peptide cs=7.3µM;Papain cs=i;nsP2pro conf qHTS=6.34µM;HCV NS3 4A cs=1.83µM
CCOc1cc(/C=C(\C#N)C(=O)Nc2ccc(OC)cc2)ccc1OCc1cc(=O)n2nc(CC)sc2n1	i
O=C(c1ccco1)n1nc(-c2ccccc2)nc1NCc1ccc(Cl)cc1	i
Cc1nn(-c2ccccc2)c2c1C(C1CC1)N(C1CN(C(=O)Nc3ccccc3)C1)C2=O (stereo not drawn)	i
C/C=C(\C)C(=O)OC1C(C)C2(O)C(C=C(CO)CC3(O)C(=O)C(C)=CC32)C2C(C)(C)C12OC(=O)C(C)C (stereo not drawn)	i
COc1ccc(N2CCN(C(=O)c3ccc(C)c(NC(=O)c4nsc5ccccc45)c3)CC2)cc1	i
COc1cccc(-n2nnc(-c3nc(-c4cccs4)no3)c2N)c1	i
Cc1ccc2c(Nc3ccc(Cl)cc3)nccc2c1Nc1ncccc1-c1ncnc2nc[nH]c12	i
O=C1O[C@@H]2CN(c3ncccn3)C[C@@H]2N1CCc1ccc(F)cc1	i
Cc1noc(C)c1N[S+](=O)([O-])c1ccc(NC(=O)Cc2ccc(Cl)c(Cl)c2)cc1	i
C[C@@H]1C[C@H](O)/C=C/[C@H](O)[C@@H](O)CC(=O)O1	i
